# Experimental data: a collection of fitness landscapes (doi:10.1016/j.celrep.2020.107928)
# The full ranking holds about 81,000 sequences; the median of “one-hybrid fitness for binding NBS DNA” is about -0.1, and the highest 2% start at about 0.36. The full list was thinned out, with the highest values kept by preference.
# B1: Caulobacter ParB omega fusion; a variant is named by its letters at X, in order, B8GW30 (parent)
# chain: MESVVVGEPGMSEGRRGLGRGLSALLGEVDAAPAQAPGEQLGGSREAPIEILQRNPDQPRRTFREEDLEDLSNSIREKGVLQPILVRPSPDTAGEYQIVAGERAWRAAQRAGLKTVPIMVRELDDLAVLEIGIIENVQRADLNVLEEALSYKVLMEKFERTQENIAQTIGKSXSHVANXMRLLXLPDEVQSYLVSGELTAXHARAIAAAADPVALAKQIIEGGLSVRETEALARKAPNLSAGKSKGGRPPRVKDTDTQALESDLSSVLGLDVSIDHRGSTGTLTITYATLEQLDDLCNRLTRGI
# Variants of: B1
# Assay: one-hybrid fitness for binding NBS DNA (the Noc-binding site; scaled: cognate 1, non-cognate 0); higher = stronger binding
# Details: with NBS DNA site
# Method in brief: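 Selection: bacterial one-hybrid in E. coli USO, HIS3 reporter with the site 19 bp from the promoter, 48 hours at 37°C on M9-minus-histidine plus 0.1 mM IPTG and 5 mM 3-AT. Libraries were Caulobacter ParB with four randomised specificity codons, sequenced on Illumina before and after selection. Fitness is the rescaled log change in variant-to-wild-type read ratio, anchored to the cognate and non-cognate sites.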
row,Variant,one-hybrid fitness for binding NBS DNA
1,TLTK,≤ 0.2
2,QTDH,0.335
3,QTNS,0.629
4,QTDY,≤ 0.2
5,QCNQ,0.222
6,QTNF,0.244
7,QTNQ,0.377
8,QSNY,≤ 0.2
9,QTNY,0.431
10,QTDS,0.331
11,QTDQ,≤ 0.2
12,QTNN,0.327
13,QTNH,0.495
14,HFFR,≤ 0.2
15,RCTP,≤ 0.2
16,EWRC,≤ 0.2
17,YVHE,≤ 0.2
18,VDSG,≤ 0.2
19,HSAM,≤ 0.2
20,VVYR,≤ 0.2
21,RPAW,≤ 0.2
22,RSAW,≤ 0.2
23,RTAP,≤ 0.2
24,RTAS,0.454

row,Variant,one-hybrid fitness for binding NBS DNA
1,RTAD,≤ 0.2
2,RSAD,≤ 0.2
3,RSAP,≤ 0.2
4,RCAW,0.431
5,RMAS,0.405
6,RMAN,≤ 0.2
7,RSAS,0.424
8,RMAH,≤ 0.2
9,SWHQ,≤ 0.2
10,IRHW,≤ 0.2
11,EMAM,≤ 0.2
12,DYQG,≤ 0.2
13,TGTL,≤ 0.2
14,WNAL,≤ 0.2
15,RIAS,0.345
16,RHAP,≤ 0.2
17,RCAS,0.476
18,RAAS,0.368
19,RLAS,0.383
20,RHAN,≤ 0.2
21,RPAS,≤ 0.2
22,RAAD,≤ 0.2
23,RLAP,≤ 0.2
24,RHAS,0.433

row,Variant,one-hybrid fitness for binding NBS DNA
1,RLAH,≤ 0.2
2,RAAH,≤ 0.2
3,TIIA,≤ 0.2
4,APSV,≤ 0.2
5,HMQC,≤ 0.2
6,LRDK,≤ 0.2
7,SENT,≤ 0.2
8,LQVS,≤ 0.2
9,PPFG,≤ 0.2
10,RSHK,≤ 0.2
11,QQTT,0.464
12,QQTN,≤ 0.2
13,QQTP,≤ 0.2
14,QQTR,0.648
15,QQTF,≤ 0.2
16,QQTS,0.433
17,QQTH,0.264
18,QQTC,≤ 0.2
19,QQTD,≤ 0.2
20,WSIE,≤ 0.2
21,GCAR,≤ 0.2
22,RQSC,≤ 0.2
23,YATR,≤ 0.2
24,SEFT,≤ 0.2

row,Variant,one-hybrid fitness for binding NBS DNA
1,STWN,≤ 0.2
2,SNPF,≤ 0.2
3,LHCS,≤ 0.2
4,CNGF,≤ 0.2
5,FEEV,≤ 0.2
6,LQET,≤ 0.2
7,RANH,≤ 0.2
8,RAYS,0.423
9,RAIS,≤ 0.2
10,RARN,≤ 0.2
11,RANS,0.484
12,RAWS,0.262
13,RARS,0.564
14,RARH,0.306
15,RADS,≤ 0.2
16,DPHT,≤ 0.2
17,NPRM,≤ 0.2
18,HYCF,≤ 0.2
19,GLER,≤ 0.2
20,NTPI,≤ 0.2
21,RRQN,0.322
22,RSQG,≤ 0.2
23,RRQD,≤ 0.2
24,RRQG,0.377

row,Variant,one-hybrid fitness for binding NBS DNA
1,RRQS,0.69
2,RCQG,≤ 0.2
3,RCQH,0.228
4,RRQP,≤ 0.2
5,RRQH,0.447
6,PGAA,≤ 0.2
7,NLQS,≤ 0.2
8,HATK,≤ 0.2
9,WPRM,≤ 0.2
10,LVQN,≤ 0.2
11,DLGR,≤ 0.2
12,GFTS,≤ 0.2
13,QYKR,0.99
14,QYVR,0.381
15,QYVP,≤ 0.2
16,NYKR,≤ 0.2
17,QYVN,≤ 0.2
18,EYKR,≤ 0.2
19,KYYF,≤ 0.2
20,SYTG,≤ 0.2
21,PAEC,≤ 0.2
22,TFLC,≤ 0.2
23,RTYR,0.522
24,RCWR,0.405

row,Variant,one-hybrid fitness for binding NBS DNA
1,RTIR,0.354
2,RPWR,≤ 0.2
3,RTPR,0.208
4,RTGH,0.271
5,RTGR,0.622
6,RTGP,≤ 0.2
7,RSWR,0.27
8,RTRR,0.818
9,RTRD,≤ 0.2
10,RTER,0.262
11,WHGR,≤ 0.2
12,SVYC,≤ 0.2
13,DNYS,≤ 0.2
14,AQDG,≤ 0.2
15,RTHR,0.631
16,RTNR,0.744
17,RTSR,0.576
18,RTCN,≤ 0.2
19,RTHM,≤ 0.2
20,RTCR,0.53
21,RTCD,≤ 0.2
22,RTHG,≤ 0.2
23,RTSC,≤ 0.2
24,RTSF,≤ 0.2

row,Variant,one-hybrid fitness for binding NBS DNA
1,RTNP,≤ 0.2
2,RTDR,0.282
3,MTRH,≤ 0.2
4,GPMF,≤ 0.2
5,VYNT,≤ 0.2
6,NQFD,≤ 0.2
7,GLEG,≤ 0.2
8,DQKV,≤ 0.2
9,ATVV,≤ 0.2
10,THMM,≤ 0.2
11,RTLH,≤ 0.2
12,RTLQ,≤ 0.2
13,RTWP,≤ 0.2
14,RTWD,≤ 0.2
15,RTLR,0.461
16,RTQR,0.575
17,RTQN,≤ 0.2
18,RTWR,0.404
19,RTQP,≤ 0.2
20,QGED,≤ 0.2
21,DAQE,≤ 0.2
22,GQLV,≤ 0.2
23,RKFD,≤ 0.2
24,RPFT,≤ 0.2

row,Variant,one-hybrid fitness for binding NBS DNA
1,RCFT,0.423
2,RKAT,0.643
3,RKFT,0.437
4,RSFT,≤ 0.2
5,RKAK,≤ 0.2
6,RKAG,≤ 0.2
7,RKFH,0.212
8,ALQE,≤ 0.2
9,NTTI,≤ 0.2
10,VKDD,≤ 0.2
11,SFVF,≤ 0.2
12,WRVA,≤ 0.2
13,QPIR,≤ 0.2
14,QRID,≤ 0.2
15,QCIR,0.476
16,QKIR,0.37
17,QRIR,0.686
18,QKPR,0.271
19,QSIR,0.336
20,QKIH,≤ 0.2
21,QRIF,≤ 0.2
22,QRPN,≤ 0.2
23,QRPR,0.543
24,HKRE,≤ 0.2

row,Variant,one-hybrid fitness for binding NBS DNA
1,TTVD,≤ 0.2
2,RYII,≤ 0.2
3,YVSR,≤ 0.2
4,VVAC,≤ 0.2
5,CQVS,≤ 0.2
6,GESL,≤ 0.2
7,PASE,≤ 0.2
8,TQWR,≤ 0.2
9,YKER,≤ 0.2
10,SGPG,≤ 0.2
11,RKES,0.434
12,RKEN,≤ 0.2
13,RKED,≤ 0.2
14,RSER,≤ 0.2
15,RKEC,≤ 0.2
16,RKEP,≤ 0.2
17,RKET,0.528
18,RKER,0.475
19,RSET,≤ 0.2
20,TPNM,≤ 0.2
21,GAKV,≤ 0.2
22,PFSN,≤ 0.2
23,GRHM,≤ 0.2
24,ESQL,≤ 0.2

row,Variant,one-hybrid fitness for binding NBS DNA
1,SDYT,≤ 0.2
2,TGQV,≤ 0.2
3,AFRG,≤ 0.2
4,AFCR,≤ 0.2
5,QMKP,0.277
6,QMKD,0.313
7,QMVQ,0.283
8,QMKI,0.322
9,QMKS,0.668
10,QMKF,0.3
11,QMVS,0.282
12,QMQQ,≤ 0.2
13,QMKE,0.215
14,QMKH,0.559
15,QMKN,0.4
16,QMKQ,0.417
17,TPAD,≤ 0.2
18,RQKV,0.237
19,CAYF,≤ 0.2
20,LIRD,≤ 0.2
21,PIRV,≤ 0.2
22,QTDM,≤ 0.2
23,QCRM,0.505
24,QKRM,0.4

row,Variant,one-hybrid fitness for binding NBS DNA
1,QHQM,≤ 0.2
2,QCYM,≤ 0.2
3,QTRM,0.562
4,QTYM,≤ 0.2
5,QKDM,≤ 0.2
6,QHRM,0.379
7,QKYM,≤ 0.2
8,QPRM,≤ 0.2
9,QHDM,≤ 0.2
10,IVMP,≤ 0.2
11,STQT,≤ 0.2
12,NHEL,≤ 0.2
13,TDNM,≤ 0.2
14,IHYS,≤ 0.2
15,RIDA,≤ 0.2
16,LSVV,≤ 0.2
17,TPRN,≤ 0.2
18,NHPC,≤ 0.2
19,LYSC,≤ 0.2
20,GAPG,≤ 0.2
21,PSHR,≤ 0.2
22,RVAG,≤ 0.2
23,YGRN,≤ 0.2
24,AHAS,≤ 0.2

row,Variant,one-hybrid fitness for binding NBS DNA
1,QMRM,0.45
2,QRRM,0.589
3,QMYM,≤ 0.2
4,QSRM,0.402
5,QSDM,≤ 0.2
6,QMDM,≤ 0.2
7,QRYM,0.353
8,QSYM,≤ 0.2
9,QRWM,0.254
10,PHEA,≤ 0.2
11,DNPI,≤ 0.2
12,DRHT,≤ 0.2
13,QPET,≤ 0.2
14,NRHT,≤ 0.2
15,QTEH,≤ 0.2
16,DRGT,≤ 0.2
17,QRDT,0.671
18,QTET,0.439
19,QRHT,0.789
20,QRGT,0.822
21,NRGT,≤ 0.2
22,LHGL,≤ 0.2
23,SEHS,≤ 0.2
24,AWHA,≤ 0.2

row,Variant,one-hybrid fitness for binding NBS DNA
1,AGPD,≤ 0.2
2,CCAY,≤ 0.2
3,GPLH,≤ 0.2
4,DGTS,≤ 0.2
5,QRET,0.603
6,QRWT,0.707
7,QRWF,≤ 0.2
8,QRNT,0.822
9,QSET,0.253
10,QWNT,≤ 0.2
11,DRNT,≤ 0.2
12,QCET,0.352
13,QRYT,0.744
14,QRWG,≤ 0.2
15,DPRH,≤ 0.2
16,TCSP,≤ 0.2
17,EGGL,≤ 0.2
18,QSFQ,≤ 0.2
